{
  "source": "paper PMC11062922",
  "about": "(Nature Chemical Biology, 2023)",
  "key": {"[1]": {"tested_on": "AAK1", "parameters": "species or system human, MV4-11 + K-562 + COLO205 + SK-N-BE2 + OVCAR-8", "details": "read-out: apparent Kd, compound concentrations: 100 nM and 1000 nM (sheet 'Samples'), n = 1"}, "[2]": {"tested_on": "BMP2K", "parameters": "species or system human, MV4-11 + K-562 + COLO205 + SK-N-BE2 + OVCAR-8", "details": "read-out: apparent Kd, compound concentrations: 100 nM and 1000 nM (sheet 'Samples'), n = 1"}, "[3]": {"tested_on": "CLK1", "parameters": "species or system human, MV4-11 + K-562 + COLO205 + SK-N-BE2 + OVCAR-8", "details": "read-out: apparent Kd; compound concentrations: 100 nM and 1000 nM (sheet 'Samples'), CATDS: 2.3801432407155699E-2; n = 1"}, "[4]": {"tested_on": "CLK4", "parameters": "species or system human, MV4-11 + K-562 + COLO205 + SK-N-BE2 + OVCAR-8", "details": "read-out: apparent Kd; compound concentrations: 100 nM and 1000 nM (sheet 'Samples'), CATDS: 1.10234043350519E-2; n = 1"}, "[5]": {"tested_on": "CSNK2A1;CSNK2A3", "parameters": "species or system human, MV4-11 + K-562 + COLO205 + SK-N-BE2 + OVCAR-8", "details": "read-out: apparent Kd, compound concentrations: 100 nM and 1000 nM (sheet 'Samples'), n = 1"}, "[6]": {"tested_on": "CSNK2A2", "parameters": "species or system human, MV4-11 + K-562 + COLO205 + SK-N-BE2 + OVCAR-8", "details": "read-out: apparent Kd, compound concentrations: 100 nM and 1000 nM (sheet 'Samples'), n = 1"}, "[7]": {"tested_on": "FLT4", "parameters": "species or system human, MV4-11 + K-562 + COLO205 + SK-N-BE2 + OVCAR-8", "details": "read-out: apparent Kd, compound concentrations: 100 nM and 1000 nM (sheet 'Samples'), n = 1"}, "[8]": {"tested_on": "GAK", "parameters": "species or system human, MV4-11 + K-562 + COLO205 + SK-N-BE2 + OVCAR-8", "details": "read-out: apparent Kd, compound concentrations: 100 nM and 1000 nM (sheet 'Samples'), n = 1"}, "[9]": {"tested_on": "GSK3A", "parameters": "species or system human, MV4-11 + K-562 + COLO205 + SK-N-BE2 + OVCAR-8", "details": "read-out: apparent Kd, n = 1"}, "[10]": {"tested_on": "GSK3B", "parameters": "species or system human, MV4-11 + K-562 + COLO205 + SK-N-BE2 + OVCAR-8", "details": "read-out: apparent Kd, n = 1"}, "[11]": {"tested_on": "MELK", "parameters": "species or system human, MV4-11 + K-562 + COLO205 + SK-N-BE2 + OVCAR-8", "details": "read-out: apparent Kd; compound concentrations: 100 nM and 1000 nM (sheet 'Samples'), CATDS: 8.0269577096188198E-3; n = 1"}, "[12]": {"tested_on": "NUAK1", "parameters": "species or system human, MV4-11 + K-562 + COLO205 + SK-N-BE2 + OVCAR-8", "details": "read-out: apparent Kd; compound concentrations: 100 nM and 1000 nM (sheet 'Samples'), CATDS: 8.4437303302316406E-3; n = 1"}, "[13]": {"tested_on": "PAK4", "parameters": "species or system human, MV4-11 + K-562 + COLO205 + SK-N-BE2 + OVCAR-8", "details": "read-out: apparent Kd, n = 1"}, "[14]": {"tested_on": "PKN1", "parameters": "species or system human, MV4-11 + K-562 + COLO205 + SK-N-BE2 + OVCAR-8", "details": "read-out: apparent Kd, n = 1"}, "[15]": {"tested_on": "PKN3", "parameters": "species or system human, MV4-11 + K-562 + COLO205 + SK-N-BE2 + OVCAR-8", "details": "read-out: apparent Kd, n = 1"}, "[16]": {"tested_on": "PRKAG1", "parameters": "species or system human, MV4-11 + K-562 + COLO205 + SK-N-BE2 + OVCAR-8", "details": "read-out: apparent Kd, compound concentrations: 100 nM and 1000 nM (sheet 'Samples'), n = 1"}, "[17]": {"molecular_target": "Q6ZSR9 (human, UniProt Q6ZSR9)", "sequence (Q6ZSR9 whole entry, looked up)": "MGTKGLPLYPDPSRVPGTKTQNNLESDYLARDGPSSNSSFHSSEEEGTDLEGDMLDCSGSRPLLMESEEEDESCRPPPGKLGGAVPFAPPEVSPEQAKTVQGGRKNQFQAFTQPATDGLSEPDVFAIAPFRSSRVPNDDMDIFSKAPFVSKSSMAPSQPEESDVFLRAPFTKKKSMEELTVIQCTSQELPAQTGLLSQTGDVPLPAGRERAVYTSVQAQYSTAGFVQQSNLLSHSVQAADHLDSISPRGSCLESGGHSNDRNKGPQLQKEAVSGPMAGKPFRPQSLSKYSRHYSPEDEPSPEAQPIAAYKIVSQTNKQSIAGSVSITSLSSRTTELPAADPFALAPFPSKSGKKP", "parameters": "species or system MV4-11 + K-562 + COLO205 + SK-N-BE2 + OVCAR-8", "details": "read-out: apparent Kd, compound concentrations: 100 nM and 1000 nM (sheet 'Samples'), n = 1"}, "[18]": {"tested_on": "RET", "parameters": "species or system human, MV4-11 + K-562 + COLO205 + SK-N-BE2 + OVCAR-8", "details": "read-out: apparent Kd; compound concentrations: 100 nM and 1000 nM (sheet 'Samples'), CATDS: 1.4080551975431E-2; n = 1"}, "[19]": {"tested_on": "SIK2", "parameters": "species or system human, MV4-11 + K-562 + COLO205 + SK-N-BE2 + OVCAR-8", "details": "read-out: apparent Kd, compound concentrations: 100 nM and 1000 nM (sheet 'Samples'), n = 1"}, "[20]": {"tested_on": "PKN3", "details": "hek293t cells"}, "[21]": {"details": "compound concentrations:100 nM and 1000 nM (sheet 'Samples')"}},
  "note": "Like-named read-outs stand apart in the source and are kept apart here.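 Wherever IC50 is given: NanoBRET target engagement in HEK293T cells transiently expressing full-length PKN3 with C-terminal NanoLuc, displacement of fluorescent tracer K5 (500 nM), BRET read after 2 h equilibration at 37 °C.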",
  "data": [
    {"compound": "O=C1N=C(NCCc2ccc(Cl)cc2)S/C1=C\\c1ccc2ncccc2c1", "note": "[RO4498479-000]", "values": [
      {"measurement": "potency estimated from few doses", "setting": "[1]; CATDS: 1.47357709485617E-2", "value": 257, "unit": "nM"},
      {"measurement": "potency estimated from few doses", "setting": "[2]; CATDS: 1.0596911535971001E-2", "value": 487, "unit": "nM"},
      {"measurement": "potency estimated from few doses", "setting": "[3]", "value": 123, "unit": "nM"},
      {"measurement": "potency estimated from few doses", "setting": "[4]", "value": 447, "unit": "nM"},
      {"measurement": "potency estimated from few doses", "setting": "[5]; CATDS: 1.63252209283915E-2", "value": 216, "unit": "nM"},
      {"measurement": "potency estimated from few doses", "setting": "[6]; CATDS: 1.5998355653452E-2", "value": 224, "unit": "nM"},
      {"measurement": "potency estimated from few doses", "setting": "[7]; CATDS: 1.0631245795833501E-2", "value": 483, "unit": "nM"},
      {"measurement": "potency estimated from few doses", "setting": "[8]; CATDS: 1.9710228455472299E-2", "value": 161, "unit": "nM"},
      {"measurement": "potency estimated from few doses", "setting": "[9]; compound concentrations: 100 nM and 1000 nM (sheet 'Samples'), CATDS: 2.3758867869594399E-2", "value": 123, "unit": "nM"},
      {"measurement": "potency estimated from few doses", "setting": "[10]; compound concentrations: 100 nM and 1000 nM (sheet 'Samples'), CATDS: 1.7085262625281698E-2", "value": 201, "unit": "nM"},
      {"measurement": "potency estimated from few doses", "setting": "[11]", "value": 1000, "unit": "nM"},
      {"measurement": "potency estimated from few doses", "setting": "[12]", "value": 860, "unit": "nM"},
      {"measurement": "potency estimated from few doses", "setting": "[13]; compound concentrations: 100 nM and 1000 nM (sheet 'Samples'), CATDS: 1.2005445098745401E-2", "value": 375, "unit": "nM"},
      {"measurement": "potency estimated from few doses", "setting": "[14]; compound concentrations: 100 nM and 1000 nM (sheet 'Samples'), CATDS: 9.0371010763674806E-3", "value": 713, "unit": "nM"},
      {"measurement": "potency estimated from few doses", "setting": "[15]; compound concentrations: 100 nM and 1000 nM (sheet 'Samples'), CATDS: 1.12150497096419E-2", "value": 431, "unit": "nM"},
      {"measurement": "potency estimated from few doses", "setting": "[16]; CATDS: 1.32160889121976E-2", "value": 312, "unit": "nM"},
      {"measurement": "potency estimated from few doses", "setting": "[17]; CATDS: 1.3986845405836199E-2", "value": 282, "unit": "nM"},
      {"measurement": "potency estimated from few doses", "setting": "[18]", "value": 278, "unit": "nM"},
      {"measurement": "potency estimated from few doses", "setting": "[19]; CATDS: 1.14849273453617E-2", "value": 410, "unit": "nM"}
    ]},
    {"compound": "CSc1c(C2=C(c3cn(C)c4ccccc34)C(=O)NC2=O)c2ccccc2n1C", "note": "[RO0317340-000]", "values": [
      {"measurement": "potency estimated from few doses", "setting": "[1]; CATDS: 1", "value": 1170, "unit": "nM"}
    ]},
    {"compound": "CCn1c(-c2nonc2N)nc2c(C#CC(C)(C)O)nc(OCCNC)cc21.Cl", "note": "[GSK949675A]", "values": [
      {"measurement": "potency estimated from few doses", "setting": "[9]; [21]", "value": 70.4, "unit": "nM"},
      {"measurement": "potency estimated from few doses", "setting": "[10]; [21]", "value": 91.5, "unit": "nM"},
      {"measurement": "potency estimated from few doses", "setting": "[13]; [21]", "value": 736, "unit": "nM"},
      {"measurement": "potency estimated from few doses", "setting": "[14]; [21]", "value": 675, "unit": "nM"},
      {"measurement": "potency estimated from few doses", "setting": "[15]; [21]", "value": 2.48, "unit": "nM"},
      {"measurement": "IC50", "setting": "[20]; read-out: Average, SD, n = 4", "value": 669, "unit": "nM"},
      {"measurement": "IC50", "setting": "[20]; read-out: Rep 1", "value": 1950, "unit": "nM"},
      {"measurement": "IC50", "setting": "[20]; read-out: Rep 2", "value": 441, "unit": "nM"},
      {"measurement": "IC50", "setting": "[20]; read-out: Rep 3", "value": 149, "unit": "nM"},
      {"measurement": "IC50", "setting": "[20]; read-out: Rep 4", "value": 136, "unit": "nM"}
    ]},
    {"compound": "CN(c1ccc(NC(=O)N2CCN(CCCN3CCOCC3)CC2)cc1)c1ccnc(Nc2ccc(CS(C)(=O)=O)cc2)n1.Cl", "note": "[GW830899A]", "values": [
      {"measurement": "potency estimated from few doses", "setting": "[1]; CATDS: 3.8742372830354199E-2", "value": 411, "unit": "nM"},
      {"measurement": "potency estimated from few doses", "setting": "[2]; CATDS: 2.31268992433276E-2", "value": 1070, "unit": "nM"},
      {"measurement": "potency estimated from few doses", "setting": "[5]; CATDS: 1.98938138742078E-2", "value": 1550, "unit": "nM"},
      {"measurement": "potency estimated from few doses", "setting": "[6]; CATDS: 2.19439033786193E-2", "value": 1210, "unit": "nM"},
      {"measurement": "potency estimated from few doses", "setting": "[7]; CATDS: 1.9888583471378E-2", "value": 1550, "unit": "nM"},
      {"measurement": "potency estimated from few doses", "setting": "[8]; CATDS: 3.3242042513279398E-2", "value": 528, "unit": "nM"},
      {"measurement": "potency estimated from few doses", "setting": "[9]; compound concentrations: 100 nM and 1000 nM (sheet 'Samples'), CATDS: 3.3329188882870099E-2", "value": 525, "unit": "nM"},
      {"measurement": "potency estimated from few doses", "setting": "[10]; compound concentrations: 100 nM and 1000 nM (sheet 'Samples'), CATDS: 2.6554458888549098E-2", "value": 796, "unit": "nM"},
      {"measurement": "potency estimated from few doses", "setting": "[13]; compound concentrations: 100 nM and 1000 nM (sheet 'Samples'), CATDS: 2.0205846564267299E-2", "value": 1490, "unit": "nM"},
      {"measurement": "potency estimated from few doses", "setting": "[15]; compound concentrations: 100 nM and 1000 nM (sheet 'Samples'), CATDS: 1.8045605554117099E-2", "value": 2080, "unit": "nM"},
      {"measurement": "potency estimated from few doses", "setting": "[16]; CATDS: 2.3560969184091798E-2", "value": 1020, "unit": "nM"},
      {"measurement": "potency estimated from few doses", "setting": "[17]; CATDS: 2.6002877269984698E-2", "value": 831, "unit": "nM"},
      {"measurement": "potency estimated from few doses", "setting": "[19]; CATDS: 2.0988983059189802E-2", "value": 1350, "unit": "nM"}
    ]},
    {"compound": "COc1cc(Nc2ncc3c(C)nc(-c4cc5ccccc5[nH]4)n3n2)cc(OC)c1OC", "note": "[GW869516X]", "values": [
      {"measurement": "potency estimated from few doses", "setting": "[5]; CATDS: 0.461357463552929", "value": 78.3, "unit": "nM"},
      {"measurement": "potency estimated from few doses", "setting": "[6]; CATDS: 0.54570756078054605", "value": 55.8, "unit": "nM"}
    ]}
  ]
}
